# Assay results: PubChem BioAssay AID588525 (Broad Institute, 2011)
# Entries with a potency or affinity are not part of this list. Results filed as inconclusive are left out. A number with no mark means an inactive call. Activity calls are given as the source filed them. How the calls were made is not given here.
# Biological target: DNA topoisomerase I (Yersinia pestis CO92) (UniProt A0A2S9PM60)
# Assay: Y. pestis Topo-I inhibitors, cleavage product readout, dose response, biochemical, Y. pestis CO92, cherry-pick (AID 588525)
# Sequence of DNA topoisomerase I (Yersinia pestis CO92) (A0A2S9PM60 1-871): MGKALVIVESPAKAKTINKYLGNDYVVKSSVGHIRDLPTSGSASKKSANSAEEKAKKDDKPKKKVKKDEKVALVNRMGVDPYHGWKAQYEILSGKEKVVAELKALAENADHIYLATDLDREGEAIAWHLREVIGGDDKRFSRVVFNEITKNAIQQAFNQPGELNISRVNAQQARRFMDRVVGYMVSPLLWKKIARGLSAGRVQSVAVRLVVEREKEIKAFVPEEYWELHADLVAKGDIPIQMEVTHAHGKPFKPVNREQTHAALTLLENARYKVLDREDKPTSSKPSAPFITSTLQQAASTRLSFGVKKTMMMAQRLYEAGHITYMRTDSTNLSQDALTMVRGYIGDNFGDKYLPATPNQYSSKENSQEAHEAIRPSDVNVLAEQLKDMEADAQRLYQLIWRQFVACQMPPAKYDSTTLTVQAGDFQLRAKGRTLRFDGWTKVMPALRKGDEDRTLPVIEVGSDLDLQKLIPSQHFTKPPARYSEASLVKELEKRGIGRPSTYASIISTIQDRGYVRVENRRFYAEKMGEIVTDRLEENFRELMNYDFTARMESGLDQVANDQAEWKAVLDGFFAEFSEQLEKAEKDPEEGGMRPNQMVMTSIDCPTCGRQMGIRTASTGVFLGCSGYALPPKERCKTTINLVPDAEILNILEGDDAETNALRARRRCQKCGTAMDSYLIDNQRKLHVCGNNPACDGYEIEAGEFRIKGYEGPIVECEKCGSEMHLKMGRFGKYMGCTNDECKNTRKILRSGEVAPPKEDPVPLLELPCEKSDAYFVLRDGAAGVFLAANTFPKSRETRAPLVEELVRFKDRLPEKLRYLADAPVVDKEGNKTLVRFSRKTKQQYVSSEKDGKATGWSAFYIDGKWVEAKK
SMILES,outcome,activity (cleavage complex accumulation)
O=C(Cc1ccccc1)CC(CC(=O)c1ccccc1)c1ccccc1 (centres undefined),inactive,–
O=C(NCCn1cc(SCc2ccccc2)c2ccccc21)c1ccccc1F,–,26.2% [at 5 µM]
Cc1cc(NC(=O)C(C)SCC(=O)N(C)CC(=O)Nc2ccc(F)cc2)no1 (centres undefined),inactive,–
COC(=O)c1ccc(C2C(Oc3ccc(OC)cc3)C(=O)N2CCc2ccc(F)cc2)cc1 (centres undefined),inactive,–
Cc1ccccc1OCC(=O)Nc1ccccc1N1CCCCC1,inactive,–
CCCCCCCCN1[C@@H](CC(C)=O)c2cc(C(F)(F)F)ccc2S1(=O)=O,inactive,–
CCCCC(CC)COC(=O)c1ccccc1C(=O)OCC(CC)CCCC (centres undefined),inactive,–
CCCCOC(=O)Nc1nnc(/C=C/c2ccc(OC)cc2)s1,inactive,–
CC1CCN(c2oc(Cc3cccc4ccccc34)nc2C#N)CC1,inactive,–
O=C(NCC1(c2ccccc2)CCCC1)C1(c2ccccc2)CCCC1,inactive,–
C[C@H]1CCC(=O)N([C@H](CSc2ccccc2)Cc2ccccc2)CC1,inactive,–
COc1ccc(C2CC(c3ccccc3)=NN2C(=O)COC(=O)c2cccc(S(=O)(=O)N3CCOCC3)c2)cc1 (centres undefined),inactive,–
Cc1ccc(CSc2nc3c(c(N(C)C)n2)CCCC3)cc1,inactive,–
CC(=O)c1ccccc1OCc1ccc(C(=O)c2ccccc2)cc1,inactive,–
CSc1ccccc1NC(=O)COC(=O)c1ccccc1Cc1ccccc1,inactive,–
CC(C)OC(=O)C(C)(C)Oc1ccc(C(=O)c2ccc(Cl)cc2)cc1,inactive,–
O=C(OCc1ccccc1)N1CCC2CC1c1c(Cl)cccc12 (centres undefined),inactive,–
O=C(COC(=O)CCC1CCCC1)Nc1ccccc1Sc1ccccc1,inactive,–
COc1ccccc1C(=O)NCCC(=O)N1CC=C(c2ccccc2)CC1,inactive,–
O=C(COc1c(Cl)cccc1Cl)Nc1ccccc1N1CCCC1,inactive,–
C#CCN(C[C@@H](CC(C)C)NC(=O)OC(C)(C)C)S(=O)(=O)c1ccc(Br)cc1F,inactive,–
CCCCN1CC(COCc2ccccc2)Oc2cccc(F)c2S1(=O)=O (centres undefined),inactive,–
Cc1ccc2c(Cl)c(C)c(N3CCCCC3)nc2n1,inactive,–
CCCCn1c(C)cc(C)c(S(=O)(=O)c2ccccc2C)c1=O,inactive,–
